Only some compounds are listed: those with a hit (about 3.4% of all), similar ones and a draw of the others.
GPR151 ag = activates the human receptor GPR151; activation, % at 11.2 µM; Q8TDV0; 650,000 tested, 1% active; PathHunter beta-arrestin GPR151 cells, luminescence; AID 1508602; in the data active means activation above about 4.9%;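 further: 0% = median of compound wells and 100% = cells with positive control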
MITF primary = inhibitors of human MITF. AID 1259374. AlphaScreen MITF homodimerization, bead proximity signal. O75030. inhibition, % at 2.6 µM. 650,000 tested, 0.91% active; in the data active means inhibition above about 50%;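 further: 0% = vehicle wells with protein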
FBW7 activator = activators of human E3 ligase FBW7. Q969H0. 650,000 tested, 0.13% active. AID 1259310. AlphaScreen FBW7–phospho-cyclin E peptide binding, activator screen. normalized activity (activation), % at 26.1 µM; in the data active means normalized activity above about 1.9%;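 further: purified mutant Fbw7 with reduced substrate affinity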
Target sequence (Q969H0 whole entry, looked up): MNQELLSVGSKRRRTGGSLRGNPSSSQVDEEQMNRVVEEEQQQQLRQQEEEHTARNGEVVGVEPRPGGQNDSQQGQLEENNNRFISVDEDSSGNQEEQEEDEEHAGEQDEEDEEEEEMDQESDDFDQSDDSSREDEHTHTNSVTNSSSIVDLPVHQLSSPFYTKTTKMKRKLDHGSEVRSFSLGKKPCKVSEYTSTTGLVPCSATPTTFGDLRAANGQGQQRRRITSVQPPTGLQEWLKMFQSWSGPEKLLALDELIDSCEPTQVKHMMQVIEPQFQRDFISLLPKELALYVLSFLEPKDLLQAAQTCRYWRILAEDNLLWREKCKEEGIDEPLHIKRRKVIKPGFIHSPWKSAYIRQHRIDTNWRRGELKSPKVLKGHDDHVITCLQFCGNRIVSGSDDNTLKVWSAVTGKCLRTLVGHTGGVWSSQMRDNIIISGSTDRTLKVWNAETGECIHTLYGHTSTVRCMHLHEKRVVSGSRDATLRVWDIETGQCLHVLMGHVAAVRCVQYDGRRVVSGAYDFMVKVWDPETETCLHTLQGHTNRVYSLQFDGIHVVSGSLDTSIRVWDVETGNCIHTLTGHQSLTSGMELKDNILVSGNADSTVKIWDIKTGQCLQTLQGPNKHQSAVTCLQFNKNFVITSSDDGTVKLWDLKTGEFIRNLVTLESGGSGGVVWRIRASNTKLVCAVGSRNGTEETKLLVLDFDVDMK
TEAD-YAP inh = TEAD-YAP interaction inhibition; AID 1259422; 640,000 tested, 1.4% active; HEK-TIYL cells, TEAD-Gal4/YAP UAS-luciferase luminescence; inhibition, % at 9.12 µM; in the data active means inhibition above about 32%;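 further: 0% = median of test compound wells and 100% = reference inhibitor wells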
MITF confirm = confirmation of human MITF inhibitors. shares compounds with MITF primary. AlphaScreen MITF homodimerization, biotin/His-MITF beads. inhibition, % at 2.6 µM. 4,700 tested, 16% active;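 active means inhibition above a cutoff derived from the DMSO control wells, cut at about 28% in these data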;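 further: 0% = MITF dimer wells with DMSO only; inhibitors lower the bead chemiluminescence by keeping MITF from dimerizing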
AlphaScreen DR = AlphaScreen optical interference, dose response counter-screen. shares compounds with MITF primary. AlphaScreen optical interference counterscreen, cell-free. IC50, µM. 480 tested, 6% active; call rule not given here
AS interf ctr = AlphaScreen optical interference, counter-screen; inhibition, % at 2.6 µM; 4,700 tested, 7.6% active; shares compounds with MITF primary; LysRS AlphaScreen counterscreen, signal interference, triplicate;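 active means inhibition above a cutoff derived from the DMSO control wells, cut at about 30% in these data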
The depositor's hits bear a star; . = no result given; ! = not confirmed by another sample.

SMILES | GPR151 ag | MITF primary | FBW7 activator | TEAD-YAP inh | MITF confirm | AS interf ctr | others
COc1ccc(OCCCN2CCN(c3ccccc3OC)CC2)cc1 | 1.0 | 80.6* | 0.0 | 7.7 | 52.5* | 39.4*
O=C(Nc1nnc(COc2ccccc2)o1)c1ccccc1 | -0.2 | 20.1 | 0.2 | 8.8 | . | .
CN1CCC(O)(c2ccc3c(c2)CN(Cc2ccco2)CCO3)CC1 | 0.1 | 12.1 | 0.0 | 3.8 | . | .
COc1ccc(NC(=S)NCC(C)C)c(OC)c1 | 0.2 | 64.9* | -0.2 | 6.9 | 11.8 | 13.8
N#C/C(=C\c1ccc(O)c(O)c1)C(=O)Nc1ccccc1 | -3.2 | -11.2 | -0.3 | -6.7 | . | .
Nc1nc(Nc2ccccc2)cc(-c2ccccc2)n1 | -1.1 | 5.1 | -0.1 | 2.4 | . | .
CC(C)CCN1NC2(CCCCC2)NC1=S | -1.2 | 65.3* | 0.5 | -6.0 | 2.8 | 14.6
Brc1ccccc1CN1CCN(Cc2c[nH]c3ccccc23)CC1 | -0.1 | 58.6* | -0.3 | 3.8 | -4.5 | -3.9
CCCCNCCOc1ccccc1OCC | 2.5 | 60.8* | 0.0 | 5.8 | 33.1* | 6.3 | AlphaScreen DR=>6.48
CC(C)[C@@H](OCc1ccccc1)[C@H](C)/C=N/O[C@H](C)c1cn([C@@H]2COC[C@H]2O)nn1 | 1.2 | 17.2 | 0.1 | . | . | .
CC(C)(C)c1ccc(C(=O)O/N=C(\N)c2ccncc2)cc1 | 3.9 | 1.1 | 0.6 | -64.4 | . | .
Cc1cc(C)n2nc(N)c(N)c2n1 | -0.4 | 62.3* | -0.4 | -13.5 | 29.2* | 0.5 | AlphaScreen DR=>11.6
COc1ccc(OC)c(CN2CCC(C(=O)NC(C)c3ccccc3)CC2)c1 (stereo unspecified) | -0.9 | 52.2* | -0.1 | -4.6 | 8.4 | 20.5
Fc1ccccc1CN1CCCCCC1 | -0.5 | 16.4 | 0.1 | 1.3 | . | .
C#CCNCC(O)COc1ccc(OCC)cc1 (stereo unspecified) | -1.4 | 66.4* | 0.2 | -21.3 | 2.6 | 7.0
O=C(Nc1ccccn1)c1ccc(N2C(=O)c3ccc(C(=O)Nc4ccccn4)cc3C2=O)cc1 | -1.6 | 8.3 | 0.0 | -5.3 | . | .
O=C(Nc1ccc(NC(=O)c2cccs2)cc1)c1ccc(I)cc1 | 0.4 | 15.6 | 0.1 | 4.8 | . | .
O=C(c1cccnc1)N1CCN(Cc2ccco2)CC1 | 0.6 | 52.7* | 0.0 | 1.9 | -16.2 | 4.8
CCOC(=O)C1=C(C)N=c2s/c(=C/c3ccc(Cl)cc3Cl)c(=O)n2C1c1ccc(C)cc1 (stereo unspecified) | 0.5 | 63.2* | 0.2 | 4.0 | -10.8 | -11.2
COc1ccccc1N1CCN(CCCOc2ccc(F)cc2)CC1 | 1.2 | 59.9* | 0.2 | 9.2 | 7.4 | 11.7
COc1cccc(CN2CCN(C3CCCC3)C(CCO)C2)c1OC (stereo unspecified) | 0.7 | 5.0 | -0.1 | 10.9 | . | .
CCOC(=O)C1CCCN(Cc2ccc(O)cc2)C1 (stereo unspecified) | -0.5 | 18.9 | 0.0 | -6.1 | . | .
CCOC(=O)C1=CN(Cc2ccc(OC)cc2)C=C(C(=O)OCC)C1c1ccccc1OC | 0.6 | 2.0 | -0.1 | -3.1 | . | .
Cc1nc(-n2cccc2)sc1C(=O)N1CCN(Cc2csc(-c3ccccc3)n2)CC1 | -1.5 | 11.4 | -0.1 | 30.4 | . | .
COc1ccc(NC(=O)c2sc3nc4c(cc3c2N)C(=O)CCC4)c(OC)c1 | 0.6 | 13.1 | 0.1 | 15.1 | . | .
SMILES | GPR151 ag | MITF primary | FBW7 activator | TEAD-YAP inh | MITF confirm | AS interf ctr | others
O=C(CN1CCSCC1)N/N=C/c1cccc(C(F)(F)F)c1 | -1.4 | 56.1* | 0.6 | -2.3 | 7.6 | 5.6
Clc1ccc(CN2CCN(C3CCCCCC3)CC2)cc1 | -0.5 | 73.7* | 0.5 | -2.8 | -5.1 | 3.5
COc1cccc(CN2CCC(N3CCN(c4ccccc4)CC3)CC2)c1OC | 0.3 | 55.5* | 0.0 | 5.5 | -8.5 | -3.0
O=C(CNCc1ccccc1)Nc1ccccc1[N+](=O)[O-] | -2.1 | 9.3 | -0.1 | -0.1 | . | .
CC1=C(C#N)C(=O)N(C)C(=O)/C1=C/c1ccc(-c2ccccc2C(=O)O)o1 | -0.5 | 20.0 | -0.3 | 2.9 | . | .
COc1cc(CN2CCN(C(=O)c3ccncc3)CC2)cc(OC)c1OC | 0.5 | 72.0* | 0.0 | -0.5 | 3.4 | -6.2
COC(=O)Nc1ccc(S(=O)(=O)N2CCC(C)CC2)cc1 | 0.8 | 74.5* | -0.1 | 1.6 | 7.3 | 19.3
CCN(CC)CCCN1C(=O)c2oc3ccccc3c(=O)c2C1c1ccc(C)cc1 (stereo unspecified) | 1.1 | 3.5 | -0.1 | -12.2 | . | .
Cc1ccc(C(=O)NN(C)C)o1 | -0.4 | 90.8* | 0.3 | -4.3 | 3.6 | 11.9
O=C1c2c(O)cccc2Cc2cccc(O)c21 | -0.6 | 85.9*! | -0.1 | 0.5 | 115.5* | -22.9 | AlphaScreen DR=>6.48
O=[N+]([O-])c1cnc(Nc2ccc(S(=O)(=O)Nc3nccs3)cc2)c([N+](=O)[O-])c1 | 1.1 | 9.4 | -0.1 | 0.1 | . | .
COc1ccc(C(=O)N2CCN(Cc3cccnc3)CC2)cc1 | 0.5 | 66.8* | 0.1 | -1.7 | 8.5 | 17.7
O=C(Nc1ccc(S(=O)(=O)c2ccc(NC(=O)c3c(F)cccc3F)cc2)cc1)c1c(F)cccc1F | -0.3 | 1.7 | 0.0 | 8.8 | . | .
CCNc1nc(NCC)nc(N2N=C(C)CC2=O)n1 | 0.4 | 71.2* | -0.2 | 8.3 | 41.0* | 65.7*
Cc1cc(Nc2ccc(C(=O)N3CCN(c4ccccn4)CC3)cc2)n2ncnc2n1 | -0.9 | 18.5 | 0.6 | 10.1 | . | .
C1=CC2CC1CC2CN1CCN(C2CCC(c3ccccc3)CC2)CC1 (stereo unspecified) | 0.3 | 63.0* | 0.0 | 3.9 | -15.9 | 3.5
C/C=C/c1ccc(OCC(O)CN2CCN(Cc3ccc4c(c3)OCO4)CC2)c(OC)c1 (stereo unspecified) | 1.8 | 64.0* | 0.1 | 6.2 | 14.7 | 13.7
COc1cccc(-c2nc(C3CCN(C(C)=O)CC3)n3ccc(Cl)cc23)c1 | -0.4 | 77.0* | -0.3 | 1.9 | 7.1 | 12.8
CCCc1[nH]nc2c1C(c1ccc(OC)cc1OC)C(C#N)=C(N)O2 (stereo unspecified) | -0.8 | 61.5* | 0.0 | -0.8 | 11.4 | 16.8
FC(F)(F)c1ccc(CN2CCC(c3nc(-c4ccncc4)no3)C2)cc1 (stereo unspecified) | -1.3 | -2.4 | -0.1 | 3.9 | . | .
CC(C)n1c(Nc2ccccn2)nc2c(NCCOc3ccccc3)ncnc21 | 2.0 | -1.0 | -0.1 | -29.1 | . | .
O=Cc1cn(CC(=O)NCc2ccccc2)c2ccccc12 | 1.6 | -5.2 | -0.2 | 11.5 | . | .
Cc1ccc(N2C(=O)NC(=O)/C(=C\c3cc(C)n(C)c3C)C2=O)cc1 | -0.9 | 15.2 | 0.1 | 4.8 | . | .
O=C(O)c1c2c(nc3ccc(S(=O)(=O)N4CCC(C(=O)O)CC4)cc13)CCC2 | 0.5 | 67.5* | 0.1 | -8.1 | 31.0* | 0.8 | AlphaScreen DR=>6.48
O=C(NCC1CCCN(Cc2ccc(OCc3ccccc3)cc2)C1)c1cccnc1 (stereo unspecified) | -0.6 | 50.6* | 0.0 | 9.5 | 0.5 | 13.6

Screens deposited in PubChem BioAssay by The Scripps Research Institute Molecular Screening Center.
